Each structure is given as a SMILES string. Values without a mark were called inactive. Results filed as inconclusive are left out. Activity calls are given as the source filed them. Unless noted, calls follow the shape of the dose curve; as a rule, active = well fitted curve in the direction sought with a large enough effect; inconclusive = small, poorly fitted or top-dose-only effect, or another doubt; inactive = no such curve, though single readings can be large; an effect the other way counts as inactive or inconclusive.

The target in assay [1] is Lysosomal acid glucosylceramidase (Homo sapiens) (UniProt P04062). Briefly: Glucocerebrosidase-p2 (AID 348; in the data active = potency below about 10 µM; also: potency is read from the fitted curve at half-maximal effect). To be noted: purified GBA, blue fluorogenic substrate, 40 min. Put shortly: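 Compounds titrated from 0.6 nM upwards against 0.2 nM enzyme in pH 5.9 citric acid/KH2PO4, taurocholate, tween-20; blue fluorogenic substrate 80 uM, 40 min room temperature, stopped and read Ex 365/Em 440 for AC50.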

The nature of assay [2]: AP1 Signaling Pathway (AID 357; active = well fitted curve in either direction with a large enough effect, not every such curve was filed as active;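 also: ME-180 reporter cells stimulated with EGF at its EC50 level; % is scaled to controls: 0 for no effect and ±100 for the full control effect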). Conditions: ME-180 AP-1-bla reporter, EGF-induced, beta-lactamase ratio, 5 h; at 7.69 µM (top of the series) unless noted. The gist of the method:
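In this screen, ME-180 cells in Opti-MEM with 0.5% dialyzed FBS received EC50 EGF and compound titrations for 5 h. AP-1 reporter beta-lactamase was detected via CCF4 ratio, giving AC50 for positive and negative modulators.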

Assay [3] concerns the target Cytochrome P450 1A2 (Homo sapiens) (UniProt P05177). The assay can be described thus: p450-cyp1a2 (AID 410; calls by dose curve; also: potency is read from the fitted curve at half-maximal effect). To be noted: recombinant CYP1A2, luciferin-ME demethylation, luminescence; series mostly up to 57 µM. Put shortly:
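Inhibition was calculated relative to 57 uM furafylline (full inhibition). The reaction used human CYP1A2 at 20nM with Luciferin-ME at its Km, 100uM, driven by an NADPH-regenerating system for 60 min at room temperature.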

Assay [4] can be described thus: NFAT Signaling Pathway (AID 444; active = well fitted curve in either direction with a large enough effect, not every such curve was filed as active;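 also: carbachol stimulus at about its EC50 of 1 µM final; % is scaled to controls: 0 for no effect and ±100 for the full control effect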). To be noted: Jurkat NFAT-bla M1, carbachol, beta-lactamase ratio, 5 h; at 7.69 µM (top of the series) unless noted. Put shortly:
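Jurkat cells with NFAT-driven β-lactamase reporter and co-expressed M1 receptor, stimulated with carbachol (final 1 uM, ~EC50), compound titration, 5 h at 37 °C. CCF4 loaded 1 h at RT; 460/530 nm ratio gave %activity and AC50.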

The nature of assay [5]: Stat Signaling Pathway (AID 446; active = well fitted curve in either direction with a large enough effect, not every such curve was filed as active;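 also: ME-180 cervical cancer cells given 40 pM IL-6 alongside compound; SIE-controlled beta-lactamase reporter measured as 460/530 nm FRET emission ratio; % is scaled to controls: 0 for no effect and ±100 for the full control effect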). To be noted: ME-180 SIE beta-lactamase reporter, IL-6 stimulated, 5 h; at 7.69 µM (top of the series) unless noted. The gist of the method:
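ME-180 SIE-bla cells; overnight plating; cpd + IL-6 40 pM, 5 h, 37 C; LiveBLAzer 2.5 h RT; 460/530 nm emission ratio. Normalized to 300 pM IL-6 and 125 nM JAK inhibitor controls.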

Assay [6] addresses Glucocorticoid receptor (Homo sapiens) (UniProt P04150). The assay can be described thus: GR-GFP Redistribution (AID 450;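 active = compounds whose dose series gives a full or clear partial fitted curve of increased nuclear translocation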; also: potency is read from the fitted curve at half-maximal effect). To be noted: U2OS GR-GFP nuclear translocation, laser cytometry, 2 h.
Assay [7] has the same target. The assay can be described thus: GR-EFC Redistribution (AID 451; calls by dose curve; also: potency is read from the fitted curve at half-maximal effect). To be noted: CHO-K1 GR-EFC translocation, beta-gal luminescence, 2 h. The gist of the method:
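CHO-K1 cells expressing nuclear EA and GR-ED fragments of b-gal; compounds titrated up to 46 uM final, 2 h at 37 C. GR nuclear translocation read as complemented b-gal luminescence after 1 h RT detection.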

For assay [8], the target named is Mitogen-activated protein kinase 10 (Mus musculus) (UniProt Q61831). Briefly: JNK3 AlphaScreen Assay (AID 530; active = well fitted curve in either direction with a large enough effect, not every such curve was filed as active;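 also: kinase came from lysate of stimulated human HepG2 cells; signal reports phosphorylation of biotinylated GST-cJun 1-79 at Ser73 with 10 µM ATP; % is scaled to controls: 0 for no effect and ±100 for the full control effect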). To be noted: JNK3 lysate, c-Jun phosphorylation; series mostly up to 57.1 µM. Put shortly: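 qHTS format: compounds tested as titrations against IL-1beta/TNF-alpha-activated HepG2 lysate JNK3 with biotin-GST-cJun substrate and 10 uM ATP at room temperature. Loss of anti-phospho-cJun AlphaScreen signal indicates inhibition.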

The target in assay [9] is 3',5'-cyclic-AMP phosphodiesterase 4B (Homo sapiens) (UniProt Q07343). Briefly: qHTS Assay for Inhibitors of PDE-IV (AID 607; active = well fitted activation curve with a large enough effect in the main read-out, with a control signal flat, not every such curve was filed as active; also: % of control where 0% means no effect). Conditions: HEK293 ACTOne CNG channel cells, membrane potential fluorescence; series mostly up to 22.9 µM. Put shortly: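 ACTOne HEK293 cells carry a modified cAMP-gated CNG channel and express endogenous PDE4; plated 1000 cells/well, compounds up to 22.9 uM final. Membrane-potential dye fluorescence (ex 535/em 590) was read; parental cells received 10 uM forskolin + 100 uM RO 20-1724.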

The target of assay [10] is Cytochrome P450 3A4 (Homo sapiens) (UniProt P08684). Briefly: qHTS Assay for Inhibitors and Substrates of Cytochrome P450 3A4 (AID 884). Also: nearly all actives have a fitted effect of over 50% in size. Also: potency is read from the fitted curve at half-maximal effect. Conditions: recombinant CYP3A4, Luciferin-PPXE luminescence; series mostly up to 57.1 µM. Put shortly: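 20 nM human CYP3A4 with 25 uM Luciferin-PPXE (at KM) in 200 mM KPO4, preincubated 10 min with compound; NADPH regeneration started a 60 min RT reaction. Luciferin detected by luminescence, normalized to 57 uM ketoconazole as full inhibition.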

The target is the same in assay [11]. The assay can be described thus: qHTS Assay for Activators of Cytochrome P450 3A4 (AID 885). Also: nearly all actives have a fitted effect of over 65% in size. Also: potency is read from the fitted curve at half-maximal effect. To be noted: recombinant CYP3A4, Luciferin-PPXE luminescence, 60 min; series mostly up to 57.1 µM. The gist of the method: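 20nM CYP3A4 + 25uM Luciferin-PPXE (=KM), 200mM KPO4; cpd 10 min RT; NADPH regen, 60 min RT; stop w/ detection buffer, 20 min; luminescence. Normalized to 57 uM ketoconazole.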

For assay [12], the target named is Dual specificity protein kinase CLK4 (Homo sapiens) (UniProt Q9HAZ1). The assay can be described thus: qHTS Assay for Inhibitors of CDC-like Kinase 4 (ADP-Glo Assay) (AID 1771). Also: nearly all actives have a fitted effect of over 70% in size. Also: potency is read from the fitted curve at half-maximal effect. Conditions: recombinant CLK4, ADP-Glo luminescence; series mostly up to 80 µM. Put shortly: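 Kinase reaction: Clk4 at 25 nM, RS repeat peptide substrate at 100 uM, ATP at 1 uM, 1 hr, room temperature. Product ADP detected as luciferase signal via ADP-Glo.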

For assay [13] the target is unchanged. Briefly: qHTS Assay for Inhibitors of CDC-like Kinase 4 (ADP-FP Assay) (AID 1795). Also: % is scaled to controls: 0 for no effect and ±100 for the full control effect; nearly all actives have a fitted effect of over 60% in size. To be noted: Transcreener ADP fluorescence polarization; series mostly up to 50 µM. Put shortly: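 Kinase activity was measured as ADP production using Transcreener orange tracer (4 nM) and ADP antibody (1 ug/mL) fluorescence polarization, with ADP calculated from a calibration curve. The 1 h reaction contained 6.25 nM Clk4, 1 uM ATP and 100 uM RS peptide at pH 7.5 with Mg2+.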

In assay [14] the target is Ubiquitin carboxyl-terminal hydrolase 1 (Homo sapiens) (UniProt O94782). The assay can be described thus: Inhibitors of USP1/UAF1: Pilot qHTS (AID 504865).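 Also: rhodamine fluorescence freed from ubiquitin-rhodamine substrate followed over time; top concentration of the series differs between compounds; % is scaled to controls: 0 for no effect and ±100 for the full control effect; nearly all actives have a fitted effect of over 35% in size.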 To be noted: purified USP1/UAF1, Ub-rhodamine cleavage fluorescence; series mostly up to 54.9 µM. Put shortly:
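Deubiquitinase activity followed as kinetic rhodamine fluorescence release from 150 nM Ub-Rho. 1 nM USP1/UAF1 with compound, after 15 min room-temperature preincubation, in HEPES pH 7.8 buffer containing TCEP, EDTA, BSA and Tween-20.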

Assay [15] can be described thus: Primary qHTS for small molecule stabilizers of the endoplasmic reticulum resident proteome: Secreted ER Calcium Modulated Protein (SERCaMP) assay (AID 1508630). Also: % is scaled to controls: 0 for no effect and ±100 for the full control effect. Conditions: SH-SY5Y GLuc-SERCaMP (Gaussia luciferase released on ER calcium loss) secretion, thapsigargin, luminescence; series mostly up to 38.4 µM. The gist of the method: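 GLuc-SERCaMP-expressing SH-SY5Y cells, pretreated 16 h with compound, are challenged with thapsigargin to empty ER calcium stores; after 4 h, coelenterazine is added directly to the medium and luminescence is imaged.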

The target in assay [16] is Cytochrome P450 2C9 (Homo sapiens) (UniProt P11712). The assay can be described thus: qHTS Assay for Inhibitors and Substrates of Cytochrome P450 2C9 (AID 883). Also: % is scaled to controls: 0 for no effect and ±100 for the full control effect; nearly all actives have a fitted effect of over 60% in size. To be noted: recombinant CYP2C9, luciferin-H luminescence, 60 min; series mostly up to 57.1 µM. Put shortly:
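Human CYP2C9 (10nM) with Luciferin-H at 100uM (its KM) in 25mM KPO4; compound preincubated 10 min at 37C, then NADPH regeneration for 60 min at 37C. Luciferin read by luminescence after detection reagent; normalized to 57uM sulphaphenazole as full inhibition.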

Assay [17] can be described thus: qHTS Assay for Identification of Small Molecule Agonists for Hypoxia Response Element Signaling Pathway (AID 914; active = well fitted activation curve with a large enough effect in the signal ratio, with a control signal flat, not every such curve was filed as active; the % refers to the signal ratio; also: % of control where 0% means no effect). Conditions: ME-180 (cervical carcinoma) HRE-bla reporter, beta-lactamase ratio, CoCl2, 17 h; activation: stronger effect = higher value. The gist of the method: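 A beta-lactamase reporter under hypoxia response element control in ME-180 cells served as the system. Compound titrations plus EC50 CoCl2 ran 17 h at 37 degrees Celsius; AC50 values were fitted from %Activity.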

Sequence of Glucocorticoid receptor (Homo sapiens) (P04150 whole entry, looked up): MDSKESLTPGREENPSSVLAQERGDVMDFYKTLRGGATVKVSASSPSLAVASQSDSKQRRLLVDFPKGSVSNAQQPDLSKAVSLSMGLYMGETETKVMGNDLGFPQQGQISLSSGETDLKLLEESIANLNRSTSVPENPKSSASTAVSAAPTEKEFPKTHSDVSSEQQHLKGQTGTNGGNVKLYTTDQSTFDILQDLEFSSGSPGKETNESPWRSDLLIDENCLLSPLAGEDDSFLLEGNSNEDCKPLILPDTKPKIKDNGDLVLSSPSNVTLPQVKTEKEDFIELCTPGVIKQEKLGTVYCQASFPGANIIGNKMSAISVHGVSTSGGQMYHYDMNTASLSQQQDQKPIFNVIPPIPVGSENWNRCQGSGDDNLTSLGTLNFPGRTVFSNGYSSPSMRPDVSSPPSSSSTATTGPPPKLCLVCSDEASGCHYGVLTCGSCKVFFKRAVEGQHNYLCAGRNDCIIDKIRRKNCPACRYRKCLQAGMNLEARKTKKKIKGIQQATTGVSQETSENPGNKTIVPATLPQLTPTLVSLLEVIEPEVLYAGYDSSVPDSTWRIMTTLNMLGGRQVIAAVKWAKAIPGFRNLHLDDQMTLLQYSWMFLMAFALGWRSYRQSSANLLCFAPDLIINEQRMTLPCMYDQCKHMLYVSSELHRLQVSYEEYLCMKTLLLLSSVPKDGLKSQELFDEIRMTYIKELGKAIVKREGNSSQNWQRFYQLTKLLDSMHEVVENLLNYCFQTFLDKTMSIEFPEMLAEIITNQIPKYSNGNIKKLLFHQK
Sequence of Lysosomal acid glucosylceramidase (Homo sapiens) (P04062 whole entry, looked up): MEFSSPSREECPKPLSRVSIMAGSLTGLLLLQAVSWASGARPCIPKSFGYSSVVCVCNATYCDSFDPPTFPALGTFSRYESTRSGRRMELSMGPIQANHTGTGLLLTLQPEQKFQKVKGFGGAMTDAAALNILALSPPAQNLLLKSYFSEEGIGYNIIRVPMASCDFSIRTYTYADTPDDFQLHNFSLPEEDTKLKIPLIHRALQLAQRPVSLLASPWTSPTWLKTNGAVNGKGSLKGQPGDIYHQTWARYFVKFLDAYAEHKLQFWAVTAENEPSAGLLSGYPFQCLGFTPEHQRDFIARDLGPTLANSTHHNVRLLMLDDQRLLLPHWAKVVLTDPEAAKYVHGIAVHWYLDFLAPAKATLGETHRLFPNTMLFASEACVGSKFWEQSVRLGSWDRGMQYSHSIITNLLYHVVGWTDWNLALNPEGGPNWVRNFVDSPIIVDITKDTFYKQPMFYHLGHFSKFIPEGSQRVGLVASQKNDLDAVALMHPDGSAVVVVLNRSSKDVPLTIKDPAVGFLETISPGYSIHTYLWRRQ
Sequence of Cytochrome P450 3A4 (Homo sapiens) (P08684 whole entry, looked up): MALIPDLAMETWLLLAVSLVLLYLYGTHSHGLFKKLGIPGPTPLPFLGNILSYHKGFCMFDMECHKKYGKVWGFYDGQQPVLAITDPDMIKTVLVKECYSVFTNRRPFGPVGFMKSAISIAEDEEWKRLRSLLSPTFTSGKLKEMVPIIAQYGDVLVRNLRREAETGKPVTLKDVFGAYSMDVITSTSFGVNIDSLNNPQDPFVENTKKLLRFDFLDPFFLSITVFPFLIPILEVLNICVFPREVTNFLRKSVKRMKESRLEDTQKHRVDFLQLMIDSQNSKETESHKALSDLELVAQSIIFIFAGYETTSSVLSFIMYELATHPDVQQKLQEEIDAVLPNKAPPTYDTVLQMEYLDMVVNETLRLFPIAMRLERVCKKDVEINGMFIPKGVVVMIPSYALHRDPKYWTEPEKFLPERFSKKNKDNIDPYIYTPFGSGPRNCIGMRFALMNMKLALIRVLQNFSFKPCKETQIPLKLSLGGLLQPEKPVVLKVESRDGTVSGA
Sequence of Dual specificity protein kinase CLK4 (Homo sapiens) (Q9HAZ1 whole entry, looked up): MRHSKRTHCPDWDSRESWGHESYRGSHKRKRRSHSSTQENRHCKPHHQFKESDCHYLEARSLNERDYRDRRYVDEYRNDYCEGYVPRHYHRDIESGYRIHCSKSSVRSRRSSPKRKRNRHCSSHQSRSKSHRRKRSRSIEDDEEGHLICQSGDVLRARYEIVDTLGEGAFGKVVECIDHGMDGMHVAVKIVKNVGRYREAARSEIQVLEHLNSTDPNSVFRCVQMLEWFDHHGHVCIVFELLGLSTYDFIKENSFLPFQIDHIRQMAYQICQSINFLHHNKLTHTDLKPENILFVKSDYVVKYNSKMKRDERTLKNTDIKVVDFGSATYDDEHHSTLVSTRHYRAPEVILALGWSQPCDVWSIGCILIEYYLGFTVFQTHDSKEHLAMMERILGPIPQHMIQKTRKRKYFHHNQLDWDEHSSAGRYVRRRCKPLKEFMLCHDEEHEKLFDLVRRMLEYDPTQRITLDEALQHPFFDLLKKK
Sequence of Cytochrome P450 1A2 (Homo sapiens) (P05177 whole entry, looked up): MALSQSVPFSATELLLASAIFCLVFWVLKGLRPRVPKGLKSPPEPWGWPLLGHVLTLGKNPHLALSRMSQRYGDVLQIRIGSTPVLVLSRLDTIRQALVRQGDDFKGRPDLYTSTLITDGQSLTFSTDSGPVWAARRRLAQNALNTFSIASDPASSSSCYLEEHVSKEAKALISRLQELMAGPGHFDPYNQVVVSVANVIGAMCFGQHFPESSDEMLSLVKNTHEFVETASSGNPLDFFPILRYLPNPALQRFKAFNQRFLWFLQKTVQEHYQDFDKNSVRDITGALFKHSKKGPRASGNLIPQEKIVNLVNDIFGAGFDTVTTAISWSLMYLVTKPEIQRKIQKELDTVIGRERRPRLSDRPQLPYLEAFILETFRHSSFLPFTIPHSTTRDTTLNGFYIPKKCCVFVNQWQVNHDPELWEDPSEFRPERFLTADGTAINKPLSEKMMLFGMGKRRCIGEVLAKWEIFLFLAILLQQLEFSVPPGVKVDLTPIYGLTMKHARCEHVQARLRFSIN
Sequence of 3',5'-cyclic-AMP phosphodiesterase 4B (Homo sapiens) (Q07343 whole entry, looked up): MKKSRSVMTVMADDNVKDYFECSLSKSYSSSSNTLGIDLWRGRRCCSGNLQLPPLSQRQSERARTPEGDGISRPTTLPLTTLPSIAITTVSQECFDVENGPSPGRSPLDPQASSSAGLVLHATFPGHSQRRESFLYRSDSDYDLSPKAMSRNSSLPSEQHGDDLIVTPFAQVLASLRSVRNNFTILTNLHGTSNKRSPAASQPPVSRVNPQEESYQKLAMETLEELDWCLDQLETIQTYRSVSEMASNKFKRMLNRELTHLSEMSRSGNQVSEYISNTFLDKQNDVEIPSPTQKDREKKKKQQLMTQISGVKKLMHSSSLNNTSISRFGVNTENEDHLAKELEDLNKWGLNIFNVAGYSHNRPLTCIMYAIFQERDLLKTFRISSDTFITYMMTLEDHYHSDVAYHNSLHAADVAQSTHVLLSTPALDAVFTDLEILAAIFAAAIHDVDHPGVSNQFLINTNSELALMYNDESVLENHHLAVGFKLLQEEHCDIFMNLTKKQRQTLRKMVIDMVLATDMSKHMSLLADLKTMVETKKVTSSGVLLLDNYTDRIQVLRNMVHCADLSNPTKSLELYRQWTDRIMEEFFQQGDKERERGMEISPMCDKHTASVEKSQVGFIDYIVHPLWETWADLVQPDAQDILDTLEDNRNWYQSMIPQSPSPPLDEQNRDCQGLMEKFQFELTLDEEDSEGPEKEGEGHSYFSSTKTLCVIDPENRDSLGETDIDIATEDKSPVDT
Sequence of Ubiquitin carboxyl-terminal hydrolase 1 (Homo sapiens) (O94782 whole entry, looked up): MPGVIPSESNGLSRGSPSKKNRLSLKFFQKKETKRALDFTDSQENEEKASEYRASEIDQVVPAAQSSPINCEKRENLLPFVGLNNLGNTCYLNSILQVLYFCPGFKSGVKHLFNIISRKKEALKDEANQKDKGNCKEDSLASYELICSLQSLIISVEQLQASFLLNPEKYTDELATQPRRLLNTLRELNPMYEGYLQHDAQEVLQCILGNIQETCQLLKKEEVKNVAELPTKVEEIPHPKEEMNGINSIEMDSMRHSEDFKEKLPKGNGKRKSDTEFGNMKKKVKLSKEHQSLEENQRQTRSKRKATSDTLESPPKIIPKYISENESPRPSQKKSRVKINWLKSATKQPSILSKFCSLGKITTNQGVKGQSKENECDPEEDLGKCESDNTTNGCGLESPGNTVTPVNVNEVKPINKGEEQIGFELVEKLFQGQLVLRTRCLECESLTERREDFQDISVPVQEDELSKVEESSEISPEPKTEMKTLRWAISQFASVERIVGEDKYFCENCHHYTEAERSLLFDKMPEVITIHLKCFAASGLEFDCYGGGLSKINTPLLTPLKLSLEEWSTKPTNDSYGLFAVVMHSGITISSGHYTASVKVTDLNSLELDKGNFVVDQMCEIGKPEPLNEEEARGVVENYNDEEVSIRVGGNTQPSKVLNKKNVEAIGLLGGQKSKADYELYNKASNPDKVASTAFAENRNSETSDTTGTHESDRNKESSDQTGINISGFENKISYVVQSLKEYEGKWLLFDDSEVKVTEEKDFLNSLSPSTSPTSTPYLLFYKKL
Sequence of Cytochrome P450 2C9 (Homo sapiens) (P11712 whole entry, looked up): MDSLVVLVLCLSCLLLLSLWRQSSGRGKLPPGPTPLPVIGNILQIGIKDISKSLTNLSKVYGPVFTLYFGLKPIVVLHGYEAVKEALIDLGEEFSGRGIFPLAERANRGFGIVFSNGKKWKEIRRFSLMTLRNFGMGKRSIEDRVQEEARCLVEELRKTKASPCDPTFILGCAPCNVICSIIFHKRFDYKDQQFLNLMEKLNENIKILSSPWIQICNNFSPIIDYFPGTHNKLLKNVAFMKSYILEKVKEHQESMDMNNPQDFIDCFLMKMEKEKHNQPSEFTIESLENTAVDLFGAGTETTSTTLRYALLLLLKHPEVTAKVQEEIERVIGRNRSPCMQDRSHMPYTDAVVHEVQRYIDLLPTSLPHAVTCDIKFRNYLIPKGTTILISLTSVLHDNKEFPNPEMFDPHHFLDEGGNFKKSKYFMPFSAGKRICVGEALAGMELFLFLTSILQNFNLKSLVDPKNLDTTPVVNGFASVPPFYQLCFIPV

Turning to `COc1cccc(-c2nccc(NCc3cnc(C)cn3)n2)c1`, the Potency in assay [1] was greater than 11.4 µM; in assay [3] it was 0.501 µM (active); in assay [6] it was greater than 46 µM; in assay [7], greater than 46 µM; in [10], 6.31 µM (active); in [12], 28.2 µM (active). Besides, the figures for the activity change, negative = inhibition in assay [2] and in assay [4] were 2.41% and -1.09%, respectively. Moreover, the activity, negative = inhibition in assay [5] was 13.7%. Besides, the Potency entry in assay [8], in [9], in [11], in [13] and in assay [14] was “inactive” each time. The outcome in [15] was inactive.

Consider `Cc1cnc(CNc2cc(-c3ccccc3C(F)(F)F)ncn2)cn1`, for which the Potency was greater than 11.4 µM in [1]; 25.1 µM (active) in assay [3]; greater than 46 µM in [6]; greater than 46 µM in [7]; 6.31 µM (active) in [11]. Further, the activity change, negative = inhibition was 3.5% in [2], 10.7% in assay [4] and 49.4% [at 2.29 µM] in assay [16]. Besides, the activity, negative = inhibition in assay [5] is 8.02%. The Potency result in [8], in assay [9], in [10], in assay [12], in [13] and in assay [14] was “inactive” in each case. In addition, the activation in [17] is 4.59%. In addition, the result in assay [15] was inactive.

Regarding `CN(C)c1ncc2nc(-c3ccc(Cl)cc3)c(=O)n(C[C@H]3CCCO3)c2n1`, the Potency in assay [1] was greater than 11.4 µM; in [3], 3.98 µM (active); in assay [6] it was greater than 9.22 µM; in assay [7] it was greater than 46 µM. Besides, the activity change, negative = inhibition in assay [2] is 9.11%; in assay [4], 21.9%. Besides, the activity, negative = inhibition in assay [5] was 11.6%. In addition, the Potency result in assay [8], in assay [9], in assay [12], in assay [13] and in [14] was “inactive” in each case. Moreover, the outcome in assay [15] was inactive.

(Values after PubChem BioAssay (NCATS).)
